According to the supplement of paper PMC3545927:
The list shows a part of the results. The true hit rate is not given.

B1: HC2139 (peptide)
chain: CAEPVVCCSMAGNASASA
B2: HC1400 (peptide)
chain: CAVLDSHYQDAGNASASA
B3: FS-508 (peptide)
chain: CATEHRVCRSAGNASASA
B4: FS-1342 (peptide)
chain: CAIERVHKRSAGNASASA
B5: FS-1484 (peptide)
chain: CASDDRLCRSAGNASASA
B6: HC1205 (peptide)
chain: CAEYVEIRQVAGNASASA
B7: HC1057 (peptide)
chain: CAFTAAVTSPAGNASASA
B8: FS-2138 (peptide)
chain: CARFARHVSPAGNASASA
B9: FS-2633 (peptide)
chain: CARAARGTSPAGNASASA
B10: FS-2094 (peptide)
chain: CARTARSTNKAGNASASA
B11: FS-1759 (peptide)
chain: CARPEKSVNKAGNASASA
B12: FS-3103 (peptide)
chain: CARTARSEEDAGNASASA
B13: FS-3102 (peptide)
chain: CARTARAWGKAGNASASA
B14: FS-2611 (peptide)
chain: CARTARAVSPAGNASASA
B15: HC1158 (peptide)
chain: CALKAKLMPQAGNASASA
B16: HC82 (peptide)
chain: CAVVCGSMSYAGNASASA
B17: FS-1541 (peptide)
chain: CALRYRHKRIAGNASASA
B18: FS-1257 (peptide)
chain: CARFHRACRLAGNASASA
B19: FS-1542 (peptide)
chain: CALRYRHKRLAGNASASA
B20: FS-1464 (peptide)
chain: CALRDYIPRIAGNASASA
B21: HC1614 (peptide)
chain: CAACLRKLGVAGNASASA
B22: FS-1171 (peptide)
chain: CATKKRPRRMAGNASASA
B23: FS-1664 (peptide)
chain: CAYCLRKRRMAGNASASA
B24: FS-876 (peptide)
chain: CASWERPRRPAGNASASA
B25: FS-1437 (peptide)
chain: CAWGRRKARMAGNASASA
B26: FS-77 (peptide)
chain: CAQGCRKDRGAGNASASA
B27: FS-110 (peptide)
chain: CAYPNRPDRPAGNASASA
B28: HC997 (peptide)
chain: CAYCLSTGCVAGNASASA
B29: FS-1227 (peptide)
chain: CALKRRDRRMAGNASASA
B30: FS-2390 (peptide)
chain: CAFERRSFETAGNASASA
B31: HC669 (peptide)
chain: CAGMVSKGWRAGNASASA
B32: HC629 (peptide)
chain: CAVIIKLGALAGNASASA
B33: HC2488 (peptide)
chain: CASWPCSAHLAGNASASA
B34: HC2297 (peptide)
chain: CADSEVVTSTAGNASASA
B35: HC726 (peptide)
chain: CAYLVTRHADAGNASASA
B36: FS-1302 (peptide)
chain: CAAKRRPRRMAGNASASA
B37: FS-1036 (peptide)
chain: CAMLKRFARMAGNASASA
B38: HC405 (peptide)
chain: CAYPPKPCGIAGNASASA
B39: HC36 (peptide)
chain: CAMEECTQHLAGNASASA
B40: HC1069 (peptide)
chain: CAAAQLAAPGAGNASASA
B41: HC1983 (peptide)
chain: CAAVCCSMSYAGNASASA
B42: FS-2835 (peptide)
chain: CARTRRPGEPAGNASASA
B43: FS-2191 (peptide)
chain: CARTRRYTLFAGNASASA
B44: FS-2665 (peptide)
chain: CARFRRQDVRAGNASASA
B45: FS-3112 (peptide)
chain: CARTRRYYLSAGNASASA
B46: FS-2090 (peptide)
chain: CARSRRLQQRAGNASASA
B47: FS-2096 (peptide)
chain: CARTRREAPRAGNASASA
B48: FS-3237 (peptide)
chain: CARSRRSEERAGNASASA
B49: FS-2813 (peptide)
chain: CARSQRSEERAGNASASA

Molecular target: furin, P09958
Assay: furin cleavage Z-score vs untreated control; higher = more cleavage, active = 3.5 or more, inactive = 1 or less, 8 variable residues between constant flanks
Summary of the method: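 Peptides 8 residues long, fused to a cDNA oligonucleotide, were fixed to magnetic beads by the N-terminus and exposed to purified furin. The 0.01 ml reactions contained 50 mM HEPES pH 7.5 with CaCl2 and NaCl at 1:10 enzyme:substrate and ran 7.5, 15 or 30 min. For the cleavage Z-score, log counts of sequenced released DNA were compared with furin-free reactions, lowess-adjusted and scaled by median absolute deviation.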

Sequence of furin, P09958 (P09958 whole entry): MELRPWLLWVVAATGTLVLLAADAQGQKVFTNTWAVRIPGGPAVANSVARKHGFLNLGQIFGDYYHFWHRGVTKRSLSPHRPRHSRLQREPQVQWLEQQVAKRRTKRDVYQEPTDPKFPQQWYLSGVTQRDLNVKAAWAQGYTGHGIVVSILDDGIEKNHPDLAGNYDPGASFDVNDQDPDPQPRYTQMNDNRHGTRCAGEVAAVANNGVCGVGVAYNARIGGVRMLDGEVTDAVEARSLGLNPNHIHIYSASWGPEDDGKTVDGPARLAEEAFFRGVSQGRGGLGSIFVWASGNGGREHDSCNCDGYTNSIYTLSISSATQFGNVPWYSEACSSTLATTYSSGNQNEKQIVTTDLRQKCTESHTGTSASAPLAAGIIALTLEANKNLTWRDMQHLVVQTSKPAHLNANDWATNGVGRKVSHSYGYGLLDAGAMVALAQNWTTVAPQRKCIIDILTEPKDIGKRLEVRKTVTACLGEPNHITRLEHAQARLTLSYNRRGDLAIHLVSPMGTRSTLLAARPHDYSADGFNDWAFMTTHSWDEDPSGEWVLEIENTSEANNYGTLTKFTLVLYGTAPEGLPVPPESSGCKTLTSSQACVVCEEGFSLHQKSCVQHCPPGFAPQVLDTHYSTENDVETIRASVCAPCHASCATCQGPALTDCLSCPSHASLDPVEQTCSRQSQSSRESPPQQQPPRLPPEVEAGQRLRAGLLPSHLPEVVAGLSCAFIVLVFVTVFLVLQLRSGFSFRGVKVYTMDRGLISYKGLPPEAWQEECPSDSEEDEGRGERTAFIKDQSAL

Sequence | furin cleavage Z-score (7.5 min) | furin cleavage Z-score (15 min) | furin cleavage Z-score (30 min)
B1 | 0.036 (inactive) | -1.42 (inactive) | 1.07
B2 | -0.288 (inactive) | -1.98 (inactive) | 0.522 (inactive)
B3 | 3.96 (active) | 5.27 (active) | 4.89 (active)
B4 | 6.81 (active) | 7.58 (active) | 7.96 (active)
B5 | -0.386 (inactive) | 0.196 (inactive) | -1 (inactive)
B6 | -0.199 (inactive) | -0.194 (inactive) | 1.29
B7 | -0.794 (inactive) | -0.905 (inactive) | -0.554 (inactive)
B8 | 10.5 (active) | 9.18 (active) | 9.56 (active)
B9 | -0.591 (inactive) | -1.01 (inactive) | 1.21
B10 | 5.26 (active) | 7.87 (active) | 5.51 (active)
B11 | -1.61 (inactive) | 0.261 (inactive) | -0.528 (inactive)
B12 | -1.19 (inactive) | -0.787 (inactive) | 0.992 (inactive)
B13 | -0.427 (inactive) | 0.174 (inactive) | 1.29
B14 | 5.89 (active) | 8.14 (active) | 7.16 (active)
B15 | 1.55 | 0.58 (inactive) | -1.58 (inactive)
B16 | -0.0603 (inactive) | -1.58 (inactive) | 0.38 (inactive)
B17 | 6.08 (active) | 8.2 (active) | 8.94 (active)
B18 | -0.645 (inactive) | -0.00567 (inactive) | -0.322 (inactive)
B19 | 9.71 (active) | 11.6 (active) | 9.65 (active)
B20 | -0.691 (inactive) | -1.05 (inactive) | -0.313 (inactive)
B21 | -0.73 (inactive) | -0.95 (inactive) | 1.04
B22 | 7.17 (active) | 8.34 (active) | 8.69 (active)
B23 | 8.61 (active) | 9.15 (active) | 7.84 (active)
B24 | -1.15 (inactive) | -0.626 (inactive) | 0.927 (inactive)
B25 | 8.17 (active) | 11.8 (active) | 9.74 (active)

Sequence | furin cleavage Z-score (7.5 min) | furin cleavage Z-score (15 min) | furin cleavage Z-score (30 min)
B26 | -1.71 (inactive) | 0.374 (inactive) | -0.248 (inactive)
B27 | -0.325 (inactive) | 0.955 (inactive) | 0.00762 (inactive)
B28 | -1.15 (inactive) | 0.0405 (inactive) | -1.03 (inactive)
B29 | 12 (active) | 13.4 (active) | 10.3 (active)
B30 | -1.51 (inactive) | -1.58 (inactive) | -0.598 (inactive)
B31 | -0.876 (inactive) | 0.139 (inactive) | -1.14 (inactive)
B32 | 0.217 (inactive) | -0.103 (inactive) | 0.349 (inactive)
B33 | 0.993 (inactive) | 0.675 (inactive) | 1.37
B34 | -0.913 (inactive) | 1.6 | 0.0245 (inactive)
B35 | -0.934 (inactive) | -0.697 (inactive) | -0.629 (inactive)
B36 | 7.77 (active) | 7.84 (active) | 6.56 (active)
B37 | 9.66 (active) | 12.7 (active) | 9.59 (active)
B38 | -0.254 (inactive) | 1.24 | -0.00218 (inactive)
B39 | 1.8 | 0.851 (inactive) | 0.876 (inactive)
B40 | 0.864 (inactive) | -0.982 (inactive) | -0.549 (inactive)
B41 | -0.929 (inactive) | -0.792 (inactive) | 0.279 (inactive)
B42 | -0.179 (inactive) | 0.383 (inactive) | 0.174 (inactive)
B43 | 2.37 | 3.82 (active) | 4.23 (active)
B44 | 3.01 | 3.49 | 4.11 (active)
B45 | -0.7 (inactive) | 2.33 | 1.85
B46 | -1.41 (inactive) | -1.28 (inactive) | -0.156 (inactive)
B47 | 11.6 (active) | 11.4 (active) | 9.47 (active)
B48 | 6.2 (active) | 7.41 (active) | 5.66 (active)
B49 | -1.38 (inactive) | -0.785 (inactive) | 0.605 (inactive)
